# Experimental data from PubChem BioAssay (NCI).
# The panel holds about 83,000 compounds, 20% with a hit somewhere; the sample as a whole holds those more often.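 Activity criterion: percent growth below 10, measured after cells in 96-well plates were exposed to a single compound concentration for 48 hours.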 Values without a mark were called inactive. The source made the active and inactive calls.
# Tests used:
# Experiment in all cases: NCI-60 one-dose screen, 48 h (100 = growth as untreated, 0 = no growth, -100 = all killed)
# Conditions in all cases: 10 µM unless noted
# SK-MEL-2 melanoma = test system: SK-MEL-2 melanoma
# EKVX NSCLC = test system: EKVX NSCLC
# SN12C renal = test system: SN12C renal
# UO-31 renal = test system: UO-31 renal
# TK-10 renal = test system: TK-10 renal
# ACHN renal = test system: ACHN renal
# CAKI-1 renal = test system: CAKI-1 renal
# A498 renal = test system: A498 renal
# MOLT-4 leukemia = test system: MOLT-4 leukemia
# SR leukemia = test system: SR leukemia
# RPMI-8226 leukemia = test system: RPMI-8226 leukemia
# OVCAR-8 ovarian = test system: OVCAR-8 ovarian
# OVCAR-5 ovarian = test system: OVCAR-5 ovarian
# OVCAR-4 ovarian = test system: OVCAR-4 ovarian
# SK-OV-3 ovarian = test system: SK-OV-3 ovarian
# IGROV1 ovarian = test system: IGROV1 ovarian
# OVCAR-3 ovarian = test system: OVCAR-3 ovarian
# HS 578T breast = test system: HS 578T breast
# NCI/ADR-RES ovarian = test system: NCI/ADR-RES ovarian
# CCRF-CEM leukemia = test system: CCRF-CEM leukemia
Compound,growth (SK-MEL-2 melanoma),growth (EKVX NSCLC),growth (SN12C renal),growth (UO-31 renal),growth (TK-10 renal),growth (ACHN renal),growth (CAKI-1 renal),growth (A498 renal),growth (MOLT-4 leukemia),growth (SR leukemia),growth (RPMI-8226 leukemia),growth (OVCAR-8 ovarian),growth (OVCAR-5 ovarian),growth (OVCAR-4 ovarian),growth (SK-OV-3 ovarian),growth (IGROV1 ovarian),growth (OVCAR-3 ovarian),growth (HS 578T breast),growth (NCI/ADR-RES ovarian),growth (CCRF-CEM leukemia)
CCCCCCCS(=O)(=O)N1CCCC(C(=O)Nc2nc3ccc(NC(=O)c4ccc(F)c(OC)c4F)cc3s2)C1 (centres undefined),58.9%,55.7%,51.3%,67.9%,85.9%,53%,59%,89.4%,59.7%,60.6%,41.3%,6.24% (active),65.1%,29.8%,57.4%,60.3%,40.2%,25.2%,46.8%,
CN1CCN(c2ccc(C(=O)/C=C/c3ccc(Br)cc3)cc2)CC1,85.4%,51.8%,13.9%,18.8%,38.4%,30.8%,30.8%,96%,,,-0.714% (active),2.63% (active),39.5%,61%,15.8%,39.4%,17.7%,89.6%,45.1%,18.2%
CCOC(=O)c1ccc(Nc2nc(NN)nc(-c3ccc(F)cc3)c2C#N)cc1,115%,120%,103%,88.3%,104%,103%,108%,101%,89.8%,72.4%,103%,112%,99.5%,98.3%,116%,109%,103%,100%,110%,
Cc1ccc(S(=O)(=O)c2nc(S(=O)(=O)c3ccc(C)cc3)c(N3CCN(C)CC3)s2)cc1,49.4%,63.4%,46.3%,69.5%,125%,71.6%,60.9%,83.5%,30%,16.1%,52.2%,48%,94.1%,62.5%,124%,77.1%,46.1%,81.1%,44.4%,
COc1ccc2[nH]c(=O)c(CSc3nccc(-c4ccc(OC)c(OC)c4)n3)cc2c1,44.2%,15.7%,33.6%,16.1%,26.4%,24.4%,-10.2% (active),47.8%,7.07% (active),23.1%,14.7%,16%,52.4%,8.75% (active),55.8%,49.8%,41.9%,-7.63% (active),23.6%,
CCN1CCN(Cc2ccc(C(=O)Nc3cccc(C#Cc4cccc5[nH]nc(N)c45)c3)cc2C(F)(F)F)CC1,-80.7% (active),-93.1% (active),-76.1% (active),-94.2% (active),-94.2% (active),-98.2% (active),-91.7% (active),-84.6% (active),,,-30.9% (active),-96.8% (active),-88.8% (active),-24.8% (active),-69.2% (active),-44.7% (active),-22.1% (active),-15.8% (active),-27% (active),3.6% (active)
COc1ccc(-c2c(Nn3cnnn3)no[n+]2[O-])cc1,82.5%,53.7%,33.3%,20.8%,62.5%,34.1%,25.7%,63.9%,27.9%,38.7%,42%,46.4%,85.6%,53.4%,91.1%,19.8%,46.5%,50%,54.9%,
N/C(=N\c1nc2ccccc2s1)NC(=O)Nc1ccc(Cl)cc1Cl,-49.9% (active),-42.5% (active),-88.7% (active),-93% (active),-84.9% (active),-87.4% (active),-87.7% (active),-84.6% (active),6.86% (active),5.8% (active),-1.62% (active),-79.3% (active),-73.2% (active),-87.7% (active),-91.5% (active),-68.5% (active),-95.5% (active),-26.7% (active),-84.8% (active),
Cn1cc(-c2cc(N)n3nc(-c4cn(C)c5ncc(Br)cc45)cc3n2)c2cc(Br)cnc21,39.5%,85.1%,12.4%,45.8%,-10.2% (active),1.23% (active),56.6%,114%,-54.3% (active),-35.1% (active),5.51% (active),14.6%,70%,-47.3% (active),104%,43.5%,-68% (active),55.1%,14.9%,
C/C(=N\Nc1ccc(S(N)(=O)=O)cc1)c1ccc(N=Nc2c(Nc3ccccc3)[nH][nH]c2=O)cc1,-51.9% (active),62.5%,-12.9% (active),86.1%,71.9%,42.4%,77.1%,35.2%,,,3.47% (active),-20.2% (active),58.3%,42.6%,-15.5% (active),43.3%,-2.25% (active),21.5%,89.6%,3.59% (active)
O=C1C(=Nc2ccc(F)c(Cl)c2)c2cccc3cccc1c23,97.5%,75.5%,57.3%,38.2%,111%,32.2%,55.4%,118%,,,8.45% (active),3.58% (active),94.7%,86.1%,87.4%,66.4%,25.3%,89.9%,84.1%,6.25% (active)
CCOC(=O)C1=C(N)N(c2ccccc2)C2=C(C(=O)CC(C)(C)C2)C1c1ccc(N2CCOCC2)cc1 (centres undefined),97.4%,95.4%,95.7%,90.3%,108%,96.7%,82.1%,110%,99.2%,83.8%,96.2%,97.1%,101%,101%,102%,108%,113%,95.1%,100%,
N#Cc1cnn(C(=O)c2ccccc2Br)c1NC(=O)c1ccc(Br)cc1Cl,111%,100%,104%,85.9%,101%,103%,94.5%,106%,99.9%,78.2%,102%,104%,102%,101%,86.7%,115%,119%,,98.7%,
COc1cc2c(c(OC)c1OC)C(=O)CC(c1cccc(NC(=O)c3cc(NC(=O)[C@H](CO)NC(=O)OC(C)(C)C)ccc3Cl)c1)O2 (some centres undefined),11.7%,62.2%,27.1%,48.8%,78.9%,46.1%,31.2%,91.5%,12.5%,19.4%,17.9%,21.9%,86.8%,47.9%,81.7%,36.8%,27.4%,28.7%,76.4%,
O=C(Cn1nc(-c2ccccc2)ccc1=O)N/N=C/c1ccc(N2CCOCC2)cc1,98.1%,95.3%,94.9%,75.8%,103%,95.7%,90.8%,84%,98.1%,85.9%,87.8%,102%,107%,93.9%,107%,113%,103%,86.6%,95.5%,
COc1ccc2c(c1)c(-c1cc3nc(-c4cn(C)c5ncc(Br)cc45)cc(N)n3n1)cn2C,-68.6% (active),-51.6% (active),-75.3% (active),-58.1% (active),-40.8% (active),-92.3% (active),-39.9% (active),86.8%,-43.6% (active),-6.89% (active),-0.77% (active),-48.8% (active),-47.6% (active),17.3%,-55.6% (active),-25.8% (active),-18.6% (active),-18.6% (active),-30.3% (active),
